# Results as given in PubChem BioAssay (Tox21).
# A number with no mark means an inactive call. Inconclusive results are not listed. A call without a number means that no potency is given here. Calls of active or inactive are those of the source. Unless noted, calls come from the whole dose curve; as a rule, active = well fitted curve in the direction sought with a large enough effect in the repeat runs; inconclusive = weak or mixed curves; inactive = no such curve, though single readings can be large; an effect the other way counts as inactive or inconclusive.
# What was measured:
# [1] = biological target: Progesterone receptor (Homo sapiens) (UniProt P06401); test: qHTS assay to identify small molecule agonists of the progesterone receptor (PR) signaling pathway (AID 1346784; calls by dose curve; note: nearly all actives have a fitted effect of over 30% in size)
# Procedure, shortened: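 PR-UAS-bla HEK 293T cells carrying a UAS-driven beta-lactamase reporter were seeded in medium with 2% charcoal-stripped FBS, preincubated 6 hr at 37C, then exposed to compounds in DMSO for 16 hr; agonism was read by LiveBLAzer B/G FRET fluorescence.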
# [2] = biological target: Progesterone receptor (Homo sapiens) (UniProt P06401); test: qHTS assay to identify small molecule antagonists of the progesterone receptor (PR) signaling pathway (AID 1346795; active = well fitted inhibition curve with a large enough effect in the signal ratio in the repeat runs, not every such curve was filed as active; the % refers to the signal ratio)
# Procedure, shortened: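 PR-UAS-bla HEK293T cells carrying a UAS-driven beta-lactamase reporter were plated in medium with 2% charcoal-stripped FBS and rested 6 hr at 37C. Compounds were added with 1 nM R5020 (final) for 16 hr, then FRET substrate loaded 2 hr at room temperature.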
# [3] = qHTS assay to identify small molecule antagonists of the progesterone receptor (PR) signaling pathway - cell viability counter screen (AID 1346798); note: nearly all actives have a fitted effect of over 50% in size; note: potency is the fitted concentration of half-maximal effect
# Procedure, shortened: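 PR-UAS-bla HEK293T cells in medium with 2% charcoal-stripped FBS were treated with compounds plus R5020 for 16 hr at 37C. Cell viability was then read by CellTiter-Glo luminescence after 30 min at room temperature in the same wells.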
# [4] = qHTS assay to identify small molecule agonists of the progesterone receptor (PR) signaling pathway - cell viability counter screen (AID 1346799; calls by dose curve; note: nearly all actives have a fitted effect of over 45% in size; note: potency is the fitted concentration of half-maximal effect)
# Procedure, shortened: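 PR-UAS-bla HEK293T cells, 3,000 per well in medium with 2% charcoal-stripped FBS, were preincubated 6 hr at 37C, then exposed to compounds for 16 hr; viability was read as CellTiter-Glo luminescence after 30 min at room temperature.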
# [5] = qHTS assay to identify small molecule antagonists of the TGF-beta/Smad signaling pathway - cell viability counter screen (AID 1346824); note: nearly all actives have a fitted effect of over 50% in size
# Procedure, shortened: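 SBE-bla HEK 293T cells, incubated overnight, then compound plus 0.25 ng/mL TGF-beta1 (stock added) for 5 hr at 37 C. Viability was read in the same wells by CellTiter-Glo luminescence after 30 min at room temperature.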
# [6] = qHTS assay to identify small molecule agonists of the TGF-beta/Smad signaling pathway - cell viability counter screen (AID 1346829); note: top concentration of the series differs between compounds; nearly all actives have a fitted effect of over 45% in size
# Procedure, shortened: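 Compound-treated SBE-bla HEK 293T cells (5 hr, 37 C) were assessed for viability with CellTiter-Glo in parallel with the reporter read.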
# [7] = qHTS assay to identify small molecule agonists of the TGF-beta/Smad signaling pathway (AID 1346859; active = well fitted activation curve with a large enough effect in the signal ratio in the repeat runs, not every such curve was filed as active; the % refers to the signal ratio; note: series mostly up to about 77 µM)
# Procedure, shortened: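 HEK 293T cells stably carrying a beta-lactamase reporter driven by the Smad binding element were seeded overnight, exposed to DMSO-dissolved compounds for 5 hr at 37 C, 5% CO2, then loaded with FRET substrate for 2 hr at room temperature.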
# [8] = biological target: Thyrotropin-releasing hormone receptor (Homo sapiens) (UniProt P34981); test: qHTS assay to identify small molecule antagonists of the thyrotropin-releasing hormone receptor (TRHR) signaling pathway (AID 1346877; active = well fitted inhibition curve with a large enough effect in the repeat runs, not every such curve was filed as active; note: series mostly up to about 51 µM)
# Procedure, shortened: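 Kinetic fluorescence (3 min, 1 s resolution) following stimulation with TRH at 1 nM final; HEK293 cells bearing human TRHR; 5 min compound preincubation at RT; concentration-response over 15 points, triplicates.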
# [9] = biological target: Thyrotropin-releasing hormone receptor (Homo sapiens) (UniProt P34981); test: qHTS assay to identify small molecule agonists of the thyrotropin-releasing hormone receptor (TRHR) signaling pathway (AID 1346891; calls by dose curve; note: series mostly up to about 58 µM)
# Procedure, shortened: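 TRHR-expressing HEK293 cells were plated 18 h at 37 °C/5% CO2, loaded with calcium dye 2 h at 37 °C, then given compound in DMSO; fluorescence was read kinetically for 3 min at 1 s intervals.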
# [10] = Human pregnane X receptor (PXR) small molecule agonists, qHTS cell viability counter screen (AID 1346977); note: nearly all actives have a fitted effect of over 50% in size; note: potency is the fitted concentration of half-maximal effect
# Procedure, shortened: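 PXR-Luc HepG2 cells in medium with 5% charcoal-stripped FBS were pre-incubated 5hr, then exposed to compounds for 24hr at 37C. Viability was read in the same wells by CellTiter-Fluor fluorescence, reagent added after 23hr with a 1hr incubation.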
# [11] = Caspase-3/7 induction in HepG2 cells by small molecules, qHTS assay (AID 1346978); note: nearly all actives have a fitted effect of over 15% in size
# Procedure, shortened: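 Wild-type HepG2 cells, 2,000/well, settled 5 hr at 37 C and 5% CO2, then compound-treated for 17 hr; caspase-3/7 activity read by luminescent Caspase-Glo 3/7 after 30 min at room temperature.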
# [12] = Caspase-3/7 induction in CHO-K1 cells by small molecules, qHTS assay (AID 1346980); note: nearly all actives have a fitted effect of over 15% in size
# Procedure, shortened: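 Wild-type CHO-K1 cells exposed to compounds for 17hr at 37 C, 5% CO2. Caspase-3/7 activity then measured by Caspase-Glo 3/7 luminescence after 30min at room temperature.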
# [13] = Caspase-3/7 induction in HepG2 cells by small molecules, qHTS cell viability counter screen (AID 1346981); note: nearly all actives have a fitted effect of over 30% in size; note: potency is the fitted concentration of half-maximal effect
# Procedure, shortened: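 In this quantitative HTS counter screen, compounds delivered in DMSO were left on unmodified HepG2 cells for 16 hr at 37 C. Viability was then determined fluorometrically with CellTiter-Fluor, in parallel with caspase-3/7 induction in the same wells.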
# [14] = biological target: Nuclear receptor subfamily 1 group I member 2 (Homo sapiens) (UniProt O75469); test: Human pregnane X receptor (PXR) small molecule agonists, qHTS assay (AID 1346982); note: potency is the fitted concentration of half-maximal effect; nearly all actives have a fitted effect of over 35% in size
# Procedure, shortened: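 Reporter HepG2 cells expressing PXR-Luc are cultured in charcoal-stripped FBS (5%), treated with compounds for 24 hr at 37 C, and assayed by ONE-Glo luminescence after 30 min at room temperature.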
# [15] = biological target: Acetylcholinesterase (Homo sapiens) (UniProt P22303); test: Acetylcholinesterase (AChE) small molecule antagonists: colormetric cell-based qHTS assay (AID 1347395; calls by dose curve; note: nearly all actives have a fitted effect of over 30% in size)
# Procedure, shortened: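 SH-SY5Y cells, plated overnight at 37 C, were exposed to compounds for 30 min at 37 C and 5% CO2. Acetylthiocholine plus DTNB was then added, and thiocholine from endogenous AChE was quantified colorimetrically after 90 min at 37 C.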
# [16] = qHTS assay to identify small molecule agonists of the estrogen receptor alpha (ER-alpha) signaling pathway in the presence of an antagonist - cell viability counter screen (AID 1259386);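 note: cells exposed to compounds for 22 h at 37 °C before the viability read; nearly all actives have a fitted effect of over 30% in size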; note: potency is the fitted concentration of half-maximal effect
# Procedure, shortened: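 In this counter screen, compound effects on VM7Luc4E2 viability were tested in the presence of the antagonist ICI-182,780 at 10.0nM final. Compounds were dosed at 15 concentrations, exposure lasted 22hr, and the CellTiter-Fluor signal was read.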
# [17] = Caspase-3/7 induction in CHO-K1 cells by small molecules, qHTS cell viability counter screen (AID 1346979); note: potency is the fitted concentration of half-maximal effect; nearly all actives have a fitted effect of over 35% in size
# Procedure, shortened: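 Wild-type CHO-K1 cells were seeded at 1,500 per well, rested 5hr at 37 C, then exposed to compounds in DMSO. After 16hr, CellTiter-Fluor reagent was added and fluorescence read 1hr later as the viability measure.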
# Chain of Nuclear receptor subfamily 1 group I member 2 (Homo sapiens) (O75469 whole entry, looked up): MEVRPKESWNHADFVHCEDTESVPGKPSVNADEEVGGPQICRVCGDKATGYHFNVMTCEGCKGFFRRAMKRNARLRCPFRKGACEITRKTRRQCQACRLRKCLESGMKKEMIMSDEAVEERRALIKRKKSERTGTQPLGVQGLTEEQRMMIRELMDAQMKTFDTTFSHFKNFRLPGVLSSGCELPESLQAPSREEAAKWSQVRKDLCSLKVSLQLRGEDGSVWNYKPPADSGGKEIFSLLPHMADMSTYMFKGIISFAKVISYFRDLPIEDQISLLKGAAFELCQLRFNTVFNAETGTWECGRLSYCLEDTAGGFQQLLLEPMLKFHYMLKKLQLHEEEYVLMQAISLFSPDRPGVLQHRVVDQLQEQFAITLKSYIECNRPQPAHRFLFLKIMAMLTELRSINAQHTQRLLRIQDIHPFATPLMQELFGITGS
# Chain of Thyrotropin-releasing hormone receptor (Homo sapiens) (P34981 whole entry, looked up): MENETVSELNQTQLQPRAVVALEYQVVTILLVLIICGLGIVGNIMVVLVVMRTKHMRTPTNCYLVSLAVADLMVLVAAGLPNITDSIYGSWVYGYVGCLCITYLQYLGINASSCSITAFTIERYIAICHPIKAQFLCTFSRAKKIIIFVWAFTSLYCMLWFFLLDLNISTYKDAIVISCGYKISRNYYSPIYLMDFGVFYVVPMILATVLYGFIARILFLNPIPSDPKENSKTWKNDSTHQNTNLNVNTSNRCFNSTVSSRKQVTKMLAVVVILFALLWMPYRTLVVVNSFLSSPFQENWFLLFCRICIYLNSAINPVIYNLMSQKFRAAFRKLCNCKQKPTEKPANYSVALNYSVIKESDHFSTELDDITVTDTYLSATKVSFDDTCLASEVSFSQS
# Chain of Acetylcholinesterase (Homo sapiens) (P22303 whole entry, looked up): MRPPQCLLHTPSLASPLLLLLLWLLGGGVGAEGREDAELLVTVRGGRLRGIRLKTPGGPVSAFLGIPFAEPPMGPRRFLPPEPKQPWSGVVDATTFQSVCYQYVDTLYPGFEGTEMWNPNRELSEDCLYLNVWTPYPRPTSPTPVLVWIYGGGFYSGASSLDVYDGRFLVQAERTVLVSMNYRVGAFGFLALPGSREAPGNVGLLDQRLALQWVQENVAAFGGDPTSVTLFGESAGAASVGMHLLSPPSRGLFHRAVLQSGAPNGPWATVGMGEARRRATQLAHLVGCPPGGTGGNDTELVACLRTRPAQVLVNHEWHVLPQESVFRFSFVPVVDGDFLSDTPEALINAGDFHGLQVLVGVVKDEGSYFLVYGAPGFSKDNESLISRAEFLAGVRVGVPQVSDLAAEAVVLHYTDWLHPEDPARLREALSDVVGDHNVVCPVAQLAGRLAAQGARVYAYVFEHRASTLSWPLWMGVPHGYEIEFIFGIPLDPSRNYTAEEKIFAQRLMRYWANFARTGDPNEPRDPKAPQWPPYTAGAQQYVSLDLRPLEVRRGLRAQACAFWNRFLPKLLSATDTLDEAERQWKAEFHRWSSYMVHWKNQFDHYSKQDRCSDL
# Chain of Progesterone receptor (Homo sapiens) (P06401 whole entry, looked up): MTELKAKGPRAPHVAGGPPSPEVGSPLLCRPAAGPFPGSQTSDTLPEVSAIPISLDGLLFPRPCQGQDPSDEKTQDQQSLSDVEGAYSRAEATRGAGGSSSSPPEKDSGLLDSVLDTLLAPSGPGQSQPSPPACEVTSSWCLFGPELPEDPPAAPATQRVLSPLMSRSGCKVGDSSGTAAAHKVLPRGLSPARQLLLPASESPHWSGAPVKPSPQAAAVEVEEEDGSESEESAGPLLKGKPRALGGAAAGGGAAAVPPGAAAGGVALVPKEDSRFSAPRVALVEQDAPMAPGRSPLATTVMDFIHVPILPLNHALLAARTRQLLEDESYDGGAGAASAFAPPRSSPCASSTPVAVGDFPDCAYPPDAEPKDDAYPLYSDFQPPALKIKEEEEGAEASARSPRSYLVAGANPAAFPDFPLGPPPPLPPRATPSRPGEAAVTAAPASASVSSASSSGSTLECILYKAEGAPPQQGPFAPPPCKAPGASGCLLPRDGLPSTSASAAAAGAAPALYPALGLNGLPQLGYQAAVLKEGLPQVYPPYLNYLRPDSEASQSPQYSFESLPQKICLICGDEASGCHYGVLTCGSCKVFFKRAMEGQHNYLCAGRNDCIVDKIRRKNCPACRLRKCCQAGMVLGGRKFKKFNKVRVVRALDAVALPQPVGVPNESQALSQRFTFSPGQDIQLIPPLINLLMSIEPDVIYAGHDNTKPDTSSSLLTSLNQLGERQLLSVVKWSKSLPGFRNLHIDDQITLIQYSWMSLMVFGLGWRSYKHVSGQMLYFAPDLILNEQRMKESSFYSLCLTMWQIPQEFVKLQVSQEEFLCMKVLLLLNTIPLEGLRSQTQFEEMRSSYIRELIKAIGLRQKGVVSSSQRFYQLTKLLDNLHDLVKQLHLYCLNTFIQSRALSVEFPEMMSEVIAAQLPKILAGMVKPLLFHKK
Compound,Potency [1],Potency [2],Potency [3],Potency [4],Potency [5],Potency [6],outcome [7],Potency [8],Potency [9],Potency [10],Potency [11],Potency [12],Potency [13],Potency [14],Potency [15],Potency [16],Potency [17]
O=C1NCN(c2ccccc2)C12CCN(CC1COc3ccccc3O1)CC2 (stereo not drawn),inactive,inactive,inactive,inactive,inactive,inactive,inactive,inactive,inactive,inactive,inactive,inactive,inactive,5.96 µM (active),inactive,,
O=C(O)c1cc[c]([Hg][Cl])cc1,,,,,,inactive,,inactive,inactive,68.6 µM (active),inactive,inactive,,21.7 µM (active),inactive,inactive,24.3 µM (active)
CC(=O)[O-].CC(=O)[O-].O.O.[Cd+2],,,19.1 µM (active),15.1 µM (active),,inactive,inactive,,,,inactive,inactive,67.6 µM (active),,,60.3 µM (active),1.7 µM (active)
O=C(CCCN1CCC2(CC1)C(=O)NCN2c1ccccc1)c1ccc(F)cc1,inactive,inactive,inactive,inactive,inactive,inactive,inactive,,,6.68 µM (active),inactive,inactive,7.5 µM (active),4.22 µM (active),inactive,,23.7 µM (active)
S=C=Nc1cccc2ccccc12,,,,,inactive,inactive,inactive,inactive,inactive,,inactive,inactive,60.5 µM (active),10.8 µM (active),inactive,60.5 µM (active),60.5 µM (active)
CC(C)(O)c1cnn2c(-c3ccc(F)c(-c4c(F)cccc4C#N)c3)cnc2n1,,,,,inactive,inactive,,inactive,,,inactive,inactive,,2.43 µM (active),,inactive,
CC1(C)CC/C(=C/c2ccc(Cl)cc2)C1(O)Cn1cncn1 (stereo not drawn),,,,,inactive,inactive,,inactive,inactive,inactive,inactive,inactive,inactive,12.1 µM (active),inactive,inactive,
